In PubChem BioAssay (NCATS):
Inconclusive results are not listed. Calls of active or inactive are those of the source. Calls follow the shape of the full dose curve.

Experiments:
[1] = Primary qHTS for inhibitors of SARS-S pseudo-typed particle cell entry (AID 1479145); also: nearly all actives have a fitted effect of over 45% in size
[2] = Primary qHTS for Huh7 cytotoxicity: counterscreen for inhibitors of MERS-S pseudotyped particle cell entry (AID 1479147)
[3] = Primary qHTS for inhibitors of MERS-S pseudo-typed particle cell entry (AID 1479149); also: nearly all actives have a fitted effect of over 60% in size
[4] = Primary qHTS for Vero E6 cytotoxicity: counterscreen for inhibitors of SARS-S pseudo-typed particle cell entry (AID 1479150)

Measured: Potency

NC(=O)CC[C@@H](N)C(=O)O
inactive: all assays above

CN(C)CCN(Cc1cccs1)c1ccccn1
inactive: all assays above

CNC(=O)Oc1ccc2c(c1)[C@]1(C)CCN(C)[C@@H]1N2C
inactive: all assays above

CN(C)[C@@H]1C(=O)C(C(=O)NCN2CCCC2)=C(O)[C@@]2(O)C(=O)C3=C(O)c4c(O)cccc4[C@@](C)(O)C3C[C@@H]12 (stereo partly specified)
inactive: all assays above

CC(C(=O)O)c1ccc(CC2CCCC2=O)cc1 (stereo unspecified)
inactive: all assays above

c1ccc([C@H]2CN3CCSC3=N2)cc1
inactive: all assays above

CC(=O)CCC(=O)O
inactive: all assays above

C[C@@H]1C[C@H]2[C@@H]3CCC4=CC(=O)C=C[C@]4(C)[C@@]3(F)[C@@H](O)C[C@]2(C)[C@H]1C(=O)CO
inactive: all assays above

NC(=O)CCCCC1CCSS1 (stereo unspecified)
inactive: all assays above

COc1ccc(CN(CCN(C)C)c2ccccn2)cc1
inactive: all assays above

C#C[C@]1(OC(C)=O)CC[C@H]2[C@@H]3CCC4=C/C(=N/O)CC[C@@H]4[C@H]3CC[C@@]21CC
inactive: all assays above

O=C(CCCCCCCCC#CI)Oc1ccccc1
inactive: all assays above

O=c1ccc2ccccc2o1
inactive: all assays above

CC[N+]1(CC)CCC(=C(c2ccccc2)c2ccccc2)C1C (stereo unspecified)
inactive: all assays above

O=Cc1ccccc1C=O
inactive: all assays above

CCN(CC)C(=O)c1cccc(C)c1
inactive: all assays above

C/C(=C(/OCCOc1ccc(Cl)cc1)c1ccc(Cl)cc1Cl)n1ccnc1
inactive: all assays above

O=C1c2ccccc2C(=O)C1c1ccccc1
inactive: all assays above

CC(C)(C)C(=O)C(Oc1ccc(Cl)cc1)n1ccnc1 (stereo unspecified)
inactive: all assays above

CCN1CCCC(OC(=O)C(c2ccccc2)c2ccccc2)C1 (stereo unspecified)
inactive: all assays above

CCN(CC)CC(=O)Nc1c(C)cccc1C
inactive: all assays above

O=C1OC2(c3ccc(O)cc3Oc3cc(O)ccc32)c2ccccc21
inactive: all assays above

Oc1ccc(C(O)CNCCCCCCNCC(O)c2ccc(O)c(O)c2)cc1O (stereo unspecified)
inactive: all assays above

CCc1cccc2c3c([nH]c12)C(CC)(CC(=O)O)OCC3 (stereo unspecified)
inactive: all assays above

Cc1c(N(C)C)c(=O)n(-c2ccccc2)n1C
inactive: all assays above

CCCCOc1ccc(CC(=O)NO)cc1
inactive: all assays above

CCCc1nc(C)c2c(=O)[nH]c(-c3cc(S(=O)(=O)N4CCN(CC)CC4)ccc3OCC)nn12
inactive: all assays above

Cc1ncc(CSSCc2cnc(C)c(O)c2CO)c(CO)c1O
inactive: all assays above

CCOCC(O)COc1ccc(NC(=O)CC[S+](C)C)cc1 (stereo unspecified)
inactive: all assays above
